# Bioassay records from PubChem.
# Dicer processing – blocks human Dicer maturation of pre-miR-21 | hit rate 6% among 47,000 | cat-ELCCA pre-miR-21 Dicer processing, chemiluminescence; active compounds read high | z-score at 25 µM | Q9UPY3; in the data active = z-score above about 3, passing the limit was not always enough;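 also: plate controls were vehicle for no effect and no enzyme for full effect; higher signal means more uncleaved substrate so more Dicer inhibition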
# Numbers without * were called inactive. Many of the other results were omitted from the sample, so hits are more common in it than they were.
SMILES,Dicer processing
CCOC(=O)c1nc(-c2ccccc2)sc1-c1ccnn1C(=O)Nc1ccccc1,1.1
C#CCSc1ncc(C(=O)O)c(C(OC)OC)n1,14
CC1(C)SC(C(=O)O)N[C@H]1C(=O)O (stereo partly specified),3.1*
CCOc1ccsc1NC(=O)Nc1ccc(OC(F)(F)F)cc1,-1.4
CCc1cccc(C)c1N=C(C#N)C1=C(O)c2ccccc2C1=O,-1.9
Cc1ccc(C2Nn3c(C)nnc3SC2C(=O)NCC2CCCO2)cc1 (stereo unspecified),-0.76
CC(C#N)(Nc1ccc(Cl)cc1)c1ccccc1 (stereo unspecified),2.8
CSC1=C(C#N)C(=O)NC(c2ccccc2O)S1 (stereo unspecified),-0.17
CSc1nc(C)nc(-c2cccc(CSc3ccccc3)c2)c1C#N,-0.22
O=S(=O)(Nc1ncccc1OCc1cc(F)cc(F)c1)c1ccccc1C(F)(F)F,0.92
CCCCCOc1cccc(C2c3c(oc4ccccc4c3=O)C(=O)N2c2nccs2)c1 (stereo unspecified),-0.96
N#CC1=C(N)Oc2n[nH]c(-c3ccc4c(c3)OCO4)c2C1c1ccccc1Cl (stereo unspecified),-5.1
CC(C)c1ccc(CNc2nc3ccccc3n2C)cc1,2.6
O=C(NCC1CCCO1)c1cc2n(n1)C(C(F)(F)F)CC(c1ccc(Br)cc1)N2 (stereo unspecified),3.7*
COc1ccccc1-n1c(C)c(C(=O)O)c2cc(OC)c3ccccc3c21,4.6*
COc1cc(/C=N/NC(=S)NC2CC3C=CC2C3)ccc1C (stereo unspecified),2.5
CCCCOC(=O)C1=C(C)NC2=C(C(=O)CCC2)C1c1ccc(C(=O)OC)cc1 (stereo unspecified),-0.53
O=c1nc(N2CCOCC2)nc(Nc2ccccc2)[nH]1,8.3*
C=CCN1C(=O)C(O)(CC(=O)c2c(C)cc(C)cc2C)c2ccccc21 (stereo unspecified),0.2
NC(=S)SC(CC(=O)c1ccccc1)c1ccsc1 (stereo unspecified),-1.5
CCCNC(=O)Cn1nc(C(F)(F)F)c(Br)c1C,-0.64
O=C(O)C1C2C=CC(O2)C1C(=O)NCc1cccc(Cl)c1 (stereo unspecified),4.4*
CS/C(Nc1ccccc1)=C(/C#N)S(=O)(=O)c1ccc(C)cc1,1.4
CCCCCC(=O)O/N=C(\C)c1ccn(S(=O)(=O)c2ccc(Cl)cc2)c1,-1
CCOC(=O)C1=C(C)Nc2nnnn2C1c1ccc(OC)cc1OC (stereo unspecified),0.19
SMILES,Dicer processing
COc1nccnc1NS(=O)(=O)c1ccc(NCc2cc(Br)ccc2O)cc1,6.3*
Cc1sc2c(c1C)C(=O)/C(=C\Nc1ccccc1Cl)S(=O)(=O)N2C,4.8*
Nc1cccc2[nH]c(-c3ccccc3)nc12,3.9*
CC(C)C(C(=O)O)N1C(=O)NC2NC(=O)NC21 (stereo unspecified),1.6
O=C(Nc1c(C(=O)c2ccc(Br)cc2)oc2ccccc12)c1ccco1,-1
O=C(Nc1ccccc1)n1nccc1-c1ccc([N+](=O)[O-])cc1Cl,0.61
O=S(=O)(Nc1ccc(Oc2ncnc3cc(Cl)ccc23)nc1)c1ccc(S(=O)(=O)c2ccccc2)s1,-0.21
O=C(CC1(O)C(=O)Nc2ccc(Br)cc21)c1ccc2ccccc2c1 (stereo unspecified),-0.36
CCOC(=O)C1=C(C)N=C2SCCC(=O)N2C1c1ccccc1Cl (stereo unspecified),0.08
Cn1c(=O)c2c(nc(NCc3ccccc3)n2Cc2ccccc2)n(C)c1=O,1.2
Cc1cc(N2C(=O)CC3(CCCC3)CC2=O)ccc1Br,3.2*
Cc1coc(C)c1C(=O)CC1(O)C(=O)N(Cc2ccccc2)c2ccc(Br)cc21 (stereo unspecified),3.8*
COc1cc(/C=N/NC(=S)NCCc2ccccc2)cc(OC)c1OC,-0.71
CCOC(=O)C(=CNc1sc(CC)cc1C(=O)OCC)C(=O)OCC,-0.52
O=C1CC(Nc2ccc(F)cc2)C(=O)N1c1ccc(N2CCCCC2)cc1 (stereo unspecified),-0.19
CS/C(=N\Nc1c(Cl)cc(Cl)cc1Cl)NC(=O)c1c(Cl)cccc1Cl,1.6
CNC(=O)Nc1ccc(C(C)(C)C)cc1Cl,5.1*
C=CCOC(=O)C1=C(C)N=C2SCCC(=O)N2C1c1ccc(C(=O)OC)cc1 (stereo unspecified),-0.82
Cc1ccc(OCC2NCCS2)c([N+](=O)[O-])c1 (stereo unspecified),0.36
CCOC(=O)NNC(=S)Nc1ccc(Cl)cc1,-1.9
Cc1nn(-c2ccccc2)c2nc(OCC(=O)c3ccccc3)c(C#N)c(-c3ccc([N+](=O)[O-])cc3)c12,-1.9
CN1CCN(C(=O)c2cc3n(n2)C(C(F)(F)F)CC(c2ccccc2)N3)CC1 (stereo unspecified),3.2*
Cc1cc2c(cc1C)C(c1ccc(F)c(Br)c1)CC(=O)N2 (stereo unspecified),0.83
CC(C)c1ccc(/C=N/NC(=O)CC#N)cc1,-1.1
CCOC(=O)C1=NOC2C(=O)N(c3ccc(F)cc3)C(=O)C12 (stereo unspecified),1.3
SMILES,Dicer processing
CCOC(=O)c1c(C)nsc1N/N=C(\C#N)C(=O)c1ccc(Cl)cc1,1.6
CCc1ccc(S(=O)(=O)N(C(=O)c2cccnc2)c2ccc3oc(=O)sc3c2)cc1,6.2*
CSc1nnc(Nc2ccccc2)n1-c1ccccc1,1.4
Cc1c(-c2ccccc2)oc2ccccc2c1=O,-0.55
O=C(C1=NNCC1c1ccccc1)c1ccccc1 (stereo unspecified),-0.12
Cc1sc(N)nc1-c1ccc(CC(C)C)cc1,-1.7
COC(=O)c1cncc(C(=O)OC)c1,-1.1
NC(=O)c1c(NC(=O)c2ccc(F)cc2)sc2c1CCCC2,-0.42
O=C(CSc1ncn[nH]1)c1ccc(-c2ccccc2)cc1,1.7
CCN1C(=O)C2(/C(=C(/O)c3ccc(OC)cc3)C(=O)C(=O)N2CCCOC)c2ccccc21 (stereo unspecified),2
CCCN1C(=O)C(O)(CC(=O)c2c(C)n[nH]c2C)c2ccccc21 (stereo unspecified),0.2
O=C(NC1(N2CCCCC2)C(=O)c2ccccc2C1=O)c1ccc(C(F)(F)F)cc1,-0.56
CN(C)CCCNC(=O)C(=O)Nc1ccccc1Oc1ccc(Cl)cc1Cl,0.16
CCCCCOC(=O)C1=C(C)NC2=C(C(=O)CCC2)C1c1cc(Br)c(O)c(OC)c1 (stereo unspecified),0.25
COC(=O)c1sc(SC)c2c1CC(C)(C)C/C2=N\OC(=O)c1ccc(Cl)cc1,3.3*
CSc1ccc(/C=C/c2noc(-c3ccccc3O)n2)cc1,-1.9
Cc1cc(C)c2c(N)c(C(=O)c3ccccc3Cl)sc2n1,-2.3
CSc1sc(C#N)c(C)c1-c1ccn(C(=O)c2cc(C(F)(F)F)cc(C(F)(F)F)c2)n1,0.69
Cc1ccc(C)c(C(=O)CC2(O)C(=O)Nc3ccccc32)c1 (stereo unspecified),1.6
CCc1cc2c(=O)c(-c3nc4ccccc4[nH]3)coc2c(CN2CCC(C)CC2)c1O,4.9*
CC1(C)CC(=O)C2=C(C1)Nc1ccccc1NC2c1ccc(O)c(O)c1 (stereo unspecified),4.7
N#Cc1c(-c2ccc(Cl)cc2)nc2n(c1=O)CCS2,-1.8
Cc1onc(-c2c(Cl)cccc2Cl)c1CSC(=S)SC(C)(C)C,-1.6
COc1ccc(Cl)cc1N1C(=O)c2ccncc2C1=O,2.9
